Reference: PubChem BioAssay (NCATS)
Records with an inconclusive call do not appear. Calls of active or inactive are those of the source. The call rests on the fitted dose curve; in most records, active means well fitted inhibition curve with a large enough effect; inconclusive means small, poorly fitted or top-dose-only effect; inactive means flat fitted curve, though single readings scatter.

Assays:
Assay in all cases: qHTS profiling for inhibitors of Plasmodium falciparum proliferation (AID 504749); further: nearly all actives have a fitted effect of over 60% in size
Conditions in all cases: P. falciparum in erythrocytes, SYBR Green DNA, 72 h; series mostly up to 28.7 µM
[1] = system: ATS95
Procedure, shortened: (§1)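 Each compound contacts P. falciparum-infected red blood cells for 72 h at 37 C; lysis buffer (Tris, EDTA, saponin, Triton X, SYBR Green I) is added and fluorescence measured next morning; values normalized to controls.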

[2] = system: C2A
Procedure, shortened: as §1

[3] = system: CP192
Procedure, shortened: as §1

[4] = system: CP194
Procedure, shortened: as §1

[5] = system: CP237
Procedure, shortened: as §1

[6] = system: CP250
Procedure, shortened: as §1

[7] = system: CP256
Procedure, shortened: as §1

[8] = system: CP260
Procedure, shortened: as §1

[9] = system: CP269
Procedure, shortened: as §1

[10] = system: CP329
Procedure, shortened: as §1

[11] = system: ECU
Procedure, shortened: as §1

[12] = system: HB3
Procedure, shortened: as §1

[13] = system: JCK
Procedure, shortened: as §1

[14] = system: PC15
Procedure, shortened: as §1

[15] = system: SC27B
Procedure, shortened: as §1

[16] = system: TAB113
Procedure, shortened: as §1

[17] = system: TAB165
Procedure, shortened: as §1

[18] = system: CP315
Procedure, shortened: as §1

[19] = system: DIV30
Procedure, shortened: as §1

[20] = system: PC49
Procedure, shortened: as §1

Measured: Potency
Potency means the concentration at half of the fitted maximal effect.

CC[C@H](C)[C@H]1O[C@]2(CC[C@@H]1C)C[C@@H]1C[C@@H](C/C=C(\C)[C@H](O[C@@H]3C[C@H](OC)[C@H](O[C@@H]4C[C@H](OC)[C@@H](O)[C@H](C)O4)[C@H](C)O3)[C@@H](C)/C=C/C=C3\CO[C@@H]4[C@H](O)C(C)=C[C@@H](C(=O)O1)[C@]34O)O2
active: [1] 1120 nM | [2] 1410 nM | [3] 1690 nM | [4] 1350 nM | [5] 2240 nM | [6] 891 nM | [7] 708 nM | [8] 2240 nM | [9] 1350 nM | [10] 1350 nM | [11] 891 nM | [12] 2000 nM | [13] 15800 nM | [14] 2820 nM | [15] 1000 nM | [16] 891 nM | [17] 794 nM

NCCCCC(N)C(=O)O (stereo not given)
inactive: [1] | [2] | [3] | [4] | [5] | [6] | [7] | [8] | [9] | [18] | [10] | [19] | [11] | [12] | [13] | [14] | [20] | [15] | [16] | [17]

COc1cccc2c1C(=O)c1c(O)c3c(c(O)c1C2=O)C[C@@](O)(C(=O)CO)C[C@@H]3OC1CC(N)C(O)C(C)O1 (stereo not given in full)
active: [1] 2000 nM | [2] 2240 nM | [3] 1900 nM | [4] 4780 nM | [5] 891 nM | [6] 2510 nM | [7] 2240 nM | [8] 708 nM | [9] 3380 nM | [18] 6750 nM | [10] 1900 nM | [19] 4260 nM | [11] 3160 nM | [12] 2000 nM | [13] 12600 nM | [14] 2000 nM | [20] 5620 nM | [15] 2510 nM | [16] 2510 nM | [17] 2240 nM

O=C(O)c1ccc(N[C@@H]2OC[C@@H](O)[C@@H](O)[C@@H]2O)cc1
inactive: [1] | [2] | [3] | [4] | [5] | [6] | [7] | [8] | [9] | [18] | [10] | [19] | [11] | [12] | [13] | [14] | [20] | [15] | [16] | [17]

NC(=O)OC[C@@H]1[C@H](NC(=O)/C(=N/OCC(=O)O)c2csc(N)n2)C(=O)N1S(=O)(=O)O
inactive: [1] | [2] | [3] | [4] | [5] | [6] | [7] | [8] | [9] | [18] | [10] | [19] | [11] | [12] | [14] | [20] | [15] | [16] | [17]

CCN(CC)CC(=O)Nc1c(C)cc(C)cc1C
inactive: [1] | [2] | [3] | [4] | [5] | [6] | [7] | [8] | [9] | [18] | [10] | [19] | [11] | [12] | [13] | [14] | [20] | [15] | [16] | [17]

CNC(=O)C(N)CSC(C)C1=C(C)c2cc3[n-]c(cc4nc(cc5[n-]c(cc1n2)c(C)c5CCC(=O)O)C(CCC(=O)O)=C4C)c(C)c3C(C)SCC(N)C(=O)NC.[Fe+2] (stereo not given)
inactive: [1] | [2] | [3] | [4] | [5] | [6] | [7] | [8] | [9] | [18] | [10] | [19] | [11] | [12] | [13] | [14] | [20] | [15] | [16] | [17]

OCC1OC(O)C(O)C(O)C1O (stereo not given)
inactive: [1] | [2] | [3] | [4] | [5] | [6] | [7] | [8] | [18] | [10] | [19] | [11] | [12] | [13] | [14] | [20] | [15] | [16] | [17]

OCC1O[C@H](Oc2ccc(O)cc2)C(O)C(O)C1O (stereo not given in full)
inactive: [1] | [2] | [3] | [4] | [5] | [6] | [7] | [8] | [9] | [18] | [10] | [19] | [12] | [13] | [14] | [20] | [15] | [16] | [17]

CCCCCCCCCCCCCCCC(=O)OC[C@H](O)[C@H]1OC[C@@H](O)[C@@H]1O
inactive: [1] | [2] | [3] | [4] | [5] | [6] | [7] | [8] | [9] | [18] | [10] | [19] | [11] | [12] | [13] | [14] | [20] | [15] | [16] | [17]

CC1OC(OCC2OC(Oc3c(-c4ccc(OCCO)c(OCCO)c4)oc4cc(OCCO)cc(O)c4c3=O)C(O)C(O)C2O)[C@@H](O)C(O)C1O (stereo not given in full)
inactive: [1] | [2] | [3] | [4] | [5] | [6] | [7] | [8] | [9] | [18] | [10] | [19] | [11] | [12] | [13] | [14] | [20] | [15] | [16] | [17]

OCC(CO)NC1C[C@](O)(CO)[C@@H](O)[C@H](O)[C@H]1O (stereo not given in full)
inactive: [1] | [2] | [3] | [4] | [5] | [6] | [7] | [8] | [9] | [18] | [10] | [19] | [11] | [12] | [13] | [14] | [20] | [15] | [16] | [17]

CC1(C)SC2C(NC(=O)C(C(=O)O)c3ccccc3)C(=O)N2C1C(=O)O (stereo not given)
inactive: [1] | [2] | [3] | [4] | [5] | [6] | [7] | [8] | [9] | [18] | [10] | [19] | [11] | [12] | [13] | [14] | [20] | [15] | [16] | [17]

O=[N+]([O-])O[C@H]1CO[C@H]2[C@@H]1OC[C@H]2O
inactive: [1] | [2] | [3] | [4] | [5] | [6] | [7] | [8] | [9] | [18] | [10] | [19] | [11] | [12] | [13] | [14] | [20] | [15] | [16] | [17]

COc1cc2c(cc1O)CCN[C@@]21CS[C@H]2c3c(OC(C)=O)c(C)c4c(c3C(COC1=O)N1C2C2c3c(cc(C)c(OC)c3O)CC([C@@H]1O)N2C)OCO4 (stereo not given in full)
active: [1] 0.9 nM | [2] 2.8 nM | [3] 1.5 nM | [4] 1.3 nM | [5] 0.9 nM | [6] 4 nM | [7] 5.6 nM | [8] 0.9 nM | [9] 0.5 nM | [18] 1.5 nM | [10] 0.5 nM | [19] 1.5 nM | [11] 0.8 nM | [12] 0.3 nM | [14] 1.1 nM | [20] 1.3 nM | [15] 0.8 nM | [16] 0.9 nM | [17] 1 nM

CC(=O)OCC(=O)[C@@]1(O)CCC2C3C[C@H](C)C4=CC(=O)C=CC4(C)C3C(O)CC21C (stereo not given in full)
inactive: [1] | [2] | [3] | [4] | [5] | [6] | [7] | [8] | [9] | [18] | [10] | [19] | [11] | [12] | [13] | [14] | [20] | [15] | [16] | [17]

CN(C)CC/C=C1\c2ccccc2COc2ccc(CC(=O)O)cc21
inactive: [1] | [2] | [3] | [4] | [5] | [6] | [7] | [8] | [9] | [18] | [10] | [19] | [11] | [12] | [13] | [14] | [20] | [15] | [16] | [17]

CC1(C)C2CC[C@]1(C)[C@@H](O)C2
inactive: [1] | [2] | [3] | [4] | [5] | [6] | [7] | [8] | [9] | [18] | [10] | [19] | [11] | [12] | [13] | [14] | [20] | [15] | [16] | [17]

CCCCC(=O)OCC(=O)[C@]1(O)Cc2c(O)c3c(c(O)c2[C@H](OC2CC(NC(=O)C(F)(F)F)C(O)C(C)O2)C1)C(=O)c1c(OC)cccc1C3=O (stereo not given in full)
active: [1] 2000 nM | [2] 2000 nM | [3] 2390 nM | [4] 3010 nM | [5] 1580 nM | [6] 2510 nM | [7] 2000 nM | [8] 2000 nM | [9] 1690 nM | [18] 1690 nM | [10] 3790 nM | [19] 1900 nM | [11] 2510 nM | [12] 2510 nM | [14] 3550 nM | [15] 2510 nM | [16] 2510 nM | [17] 2240 nM

CN[C@H](C)CCC=C(C)C
active: [1] 355 nM | [2] 631 nM | [3] 953 nM | [4] 675 nM | [5] 199 nM | [6] 631 nM | [7] 631 nM | [8] 224 nM | [9] 478 nM | [18] 849 nM | [19] 135 nM | [11] 224 nM | [12] 199 nM | [13] 355 nM | [14] 355 nM | [20] 282 nM | [15] 355 nM | [16] 178 nM | [17] 251 nM
